Our source for the log2 fold change values is the supplement of paper PMC10849652.

What all share (experiment): log2 fold change, soluble protein after heating vs DMSO (PISA); higher = thermal stabilisation; K562 cells, 10 uM, 30 min; active = over 0.2 and 3.5 SD of the protein, either way, in both replicates (recomputed)
Compound in assay [1]: NC(=O)Nc1cc(-c2cccc(F)c2)sc1C(=O)N[C@H]1CCCNC1
An outline of the steps:
(§1)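 K562 cells at 2×10^6 cells/mL were given 10 μM compound for 30 min. Aliquots then went through 3 min of heating across 48°C-58°C, were pooled, and were extracted in PBS with 0.5% NP-40 at 4°C, and the supernatant after 21,000xg for 90 min was quantified by TMTpro 16plex LC-MS/MS with channel sums equalised. Thermal stability relative to control samples, from duplicates, is given as log2 fold change.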

Compound in assay [2]: NC(=O)c1cnc(N[C@@H]2CCCC[C@@H]2N)nc1Nc1cccc(-n2nccn2)c1
An outline of the steps: as §1

Compound in assay [3]: NC1(c2ccc(-c3nc4ccn5c(=O)[nH]nc5c4cc3-c3ccccc3)cc2)CCC1
The essentials: as §1

Compound in assay [4]: NCC(=O)Nc1ccc(-n2nc(C(F)(F)F)cc2-c2ccc3c(ccc4ccccc43)c2)cc1
An outline of the steps: as §1

Compound in the next assay: Nc1ccccc1NC(=O)c1ccc(CNC(=O)OCc2cccnc2)cc1 [entinostat]
The essentials:
as §1

Compound in another assay: O=C(CCCCCCC(=O)Nc1ccccc1)NO [vorinostat]
An outline of the steps: as §1

Compound in the next assay: O=C(CCCCCCNC(=O)c1cnc(N(c2ccccc2)c2ccccc2Cl)nc1)NO [citarinostat]
An outline of the steps: as §1

Compound in a further assay: O=C(O)c1ccc2c(c1)nc(Nc1cccc(Cl)c1)c1ccncc12 [silmitasertib]
An outline of the steps:
as §1

Compound in assay [5]: O=C1NC(=O)C(c2cnc3ccccn23)=C1c1cn2c3c(cc(F)cc13)CN(C(=O)N1CCCCC1)CC2
An outline of the steps:
as §1

Compound in assay [6]: c1cc(OCCN2CCCCC2)cc(-c2n[nH]c3ccc(-c4nnc[nH]4)cc23)c1
An outline of the steps: as §1

Targets with a hit are over-represented here; the source holds about 7,900 in all. About 0.6% of all pairs of compound and target were hits. Values without a mark were called inactive.

Chain of UniProt P29084 (P29084 whole entry, looked up): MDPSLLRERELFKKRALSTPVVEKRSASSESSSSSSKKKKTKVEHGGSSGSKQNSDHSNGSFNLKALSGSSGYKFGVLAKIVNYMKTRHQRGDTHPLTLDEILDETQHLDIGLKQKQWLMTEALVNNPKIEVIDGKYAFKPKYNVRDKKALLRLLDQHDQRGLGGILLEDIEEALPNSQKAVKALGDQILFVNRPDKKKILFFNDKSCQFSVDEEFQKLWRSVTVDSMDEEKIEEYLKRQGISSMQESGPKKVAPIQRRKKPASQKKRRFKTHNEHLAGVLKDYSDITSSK
Chain of UniProt P37268 (P37268 whole entry, looked up): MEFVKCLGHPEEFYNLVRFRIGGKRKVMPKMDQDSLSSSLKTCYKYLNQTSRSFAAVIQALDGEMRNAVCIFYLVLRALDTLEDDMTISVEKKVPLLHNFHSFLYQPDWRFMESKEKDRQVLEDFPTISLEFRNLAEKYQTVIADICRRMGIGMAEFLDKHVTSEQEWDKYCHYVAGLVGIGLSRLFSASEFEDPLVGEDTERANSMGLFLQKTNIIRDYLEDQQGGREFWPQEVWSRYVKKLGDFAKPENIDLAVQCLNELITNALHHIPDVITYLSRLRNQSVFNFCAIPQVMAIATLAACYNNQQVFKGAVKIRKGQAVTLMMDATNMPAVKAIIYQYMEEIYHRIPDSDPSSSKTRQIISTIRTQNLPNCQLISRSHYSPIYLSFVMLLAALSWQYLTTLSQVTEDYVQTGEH
Chain of UniProt Q9BXW9 (Q9BXW9 whole entry, looked up): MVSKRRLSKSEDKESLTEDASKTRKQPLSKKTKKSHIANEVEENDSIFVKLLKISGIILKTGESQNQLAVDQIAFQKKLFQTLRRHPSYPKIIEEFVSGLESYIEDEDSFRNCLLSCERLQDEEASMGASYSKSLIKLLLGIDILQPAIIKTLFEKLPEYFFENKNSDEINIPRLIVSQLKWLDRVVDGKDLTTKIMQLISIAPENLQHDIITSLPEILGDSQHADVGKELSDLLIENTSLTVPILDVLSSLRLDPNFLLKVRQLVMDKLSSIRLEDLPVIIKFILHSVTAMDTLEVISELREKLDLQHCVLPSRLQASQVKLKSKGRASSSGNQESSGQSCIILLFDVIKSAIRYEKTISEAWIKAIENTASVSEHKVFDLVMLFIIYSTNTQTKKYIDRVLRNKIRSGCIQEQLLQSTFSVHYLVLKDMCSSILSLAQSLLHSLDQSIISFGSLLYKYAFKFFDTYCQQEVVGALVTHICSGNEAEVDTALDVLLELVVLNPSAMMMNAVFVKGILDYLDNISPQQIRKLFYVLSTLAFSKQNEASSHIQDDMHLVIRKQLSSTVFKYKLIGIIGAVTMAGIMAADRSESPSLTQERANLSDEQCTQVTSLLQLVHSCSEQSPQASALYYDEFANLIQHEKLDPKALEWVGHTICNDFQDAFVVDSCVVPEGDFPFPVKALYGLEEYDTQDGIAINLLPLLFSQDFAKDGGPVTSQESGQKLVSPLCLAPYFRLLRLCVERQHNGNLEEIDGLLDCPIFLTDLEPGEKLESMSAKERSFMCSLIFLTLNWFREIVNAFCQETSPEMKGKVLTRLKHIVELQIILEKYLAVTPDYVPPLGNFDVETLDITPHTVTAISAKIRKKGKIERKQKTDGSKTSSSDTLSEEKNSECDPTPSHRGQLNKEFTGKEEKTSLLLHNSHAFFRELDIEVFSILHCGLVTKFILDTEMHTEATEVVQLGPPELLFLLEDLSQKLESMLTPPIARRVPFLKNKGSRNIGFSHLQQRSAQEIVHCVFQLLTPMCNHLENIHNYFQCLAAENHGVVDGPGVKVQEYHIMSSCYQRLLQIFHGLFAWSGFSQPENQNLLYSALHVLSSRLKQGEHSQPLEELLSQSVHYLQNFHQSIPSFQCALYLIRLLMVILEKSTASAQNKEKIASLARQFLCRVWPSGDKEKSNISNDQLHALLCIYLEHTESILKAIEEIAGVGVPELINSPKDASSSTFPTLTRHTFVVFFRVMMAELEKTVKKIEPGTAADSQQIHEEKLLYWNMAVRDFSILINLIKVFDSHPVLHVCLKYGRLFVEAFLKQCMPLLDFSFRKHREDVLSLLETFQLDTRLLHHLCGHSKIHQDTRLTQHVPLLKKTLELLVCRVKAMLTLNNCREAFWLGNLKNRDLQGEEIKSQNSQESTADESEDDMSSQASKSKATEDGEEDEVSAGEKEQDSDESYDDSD
Chain of UniProt Q8NB37 (Q8NB37 whole entry, looked up): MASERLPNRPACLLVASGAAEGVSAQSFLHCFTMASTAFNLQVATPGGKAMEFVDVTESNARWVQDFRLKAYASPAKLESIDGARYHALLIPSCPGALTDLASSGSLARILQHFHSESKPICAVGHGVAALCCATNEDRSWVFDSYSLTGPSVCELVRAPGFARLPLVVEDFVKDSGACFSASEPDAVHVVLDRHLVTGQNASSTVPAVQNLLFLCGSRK
Chain of UniProt O15117 (O15117 whole entry, looked up): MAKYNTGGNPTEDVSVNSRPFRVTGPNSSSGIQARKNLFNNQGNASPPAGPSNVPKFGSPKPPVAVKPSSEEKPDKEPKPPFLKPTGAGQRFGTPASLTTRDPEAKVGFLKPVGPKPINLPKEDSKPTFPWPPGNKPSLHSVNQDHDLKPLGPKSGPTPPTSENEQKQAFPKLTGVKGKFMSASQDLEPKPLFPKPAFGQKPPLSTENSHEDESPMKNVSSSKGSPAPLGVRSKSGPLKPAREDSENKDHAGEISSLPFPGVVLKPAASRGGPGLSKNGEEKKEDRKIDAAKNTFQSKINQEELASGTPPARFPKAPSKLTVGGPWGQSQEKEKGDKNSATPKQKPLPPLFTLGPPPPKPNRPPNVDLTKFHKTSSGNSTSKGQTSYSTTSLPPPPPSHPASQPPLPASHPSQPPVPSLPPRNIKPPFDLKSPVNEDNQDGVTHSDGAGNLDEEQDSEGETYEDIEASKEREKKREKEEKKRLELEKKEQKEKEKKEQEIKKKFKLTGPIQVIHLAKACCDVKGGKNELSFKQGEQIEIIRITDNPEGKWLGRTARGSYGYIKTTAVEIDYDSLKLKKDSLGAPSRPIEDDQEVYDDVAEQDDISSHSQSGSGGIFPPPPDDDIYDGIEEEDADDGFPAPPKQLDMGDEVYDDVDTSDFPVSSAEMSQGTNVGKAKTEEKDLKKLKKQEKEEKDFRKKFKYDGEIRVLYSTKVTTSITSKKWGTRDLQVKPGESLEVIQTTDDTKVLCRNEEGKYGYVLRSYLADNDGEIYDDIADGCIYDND
Chain of UniProt O43824 (O43824 whole entry, looked up): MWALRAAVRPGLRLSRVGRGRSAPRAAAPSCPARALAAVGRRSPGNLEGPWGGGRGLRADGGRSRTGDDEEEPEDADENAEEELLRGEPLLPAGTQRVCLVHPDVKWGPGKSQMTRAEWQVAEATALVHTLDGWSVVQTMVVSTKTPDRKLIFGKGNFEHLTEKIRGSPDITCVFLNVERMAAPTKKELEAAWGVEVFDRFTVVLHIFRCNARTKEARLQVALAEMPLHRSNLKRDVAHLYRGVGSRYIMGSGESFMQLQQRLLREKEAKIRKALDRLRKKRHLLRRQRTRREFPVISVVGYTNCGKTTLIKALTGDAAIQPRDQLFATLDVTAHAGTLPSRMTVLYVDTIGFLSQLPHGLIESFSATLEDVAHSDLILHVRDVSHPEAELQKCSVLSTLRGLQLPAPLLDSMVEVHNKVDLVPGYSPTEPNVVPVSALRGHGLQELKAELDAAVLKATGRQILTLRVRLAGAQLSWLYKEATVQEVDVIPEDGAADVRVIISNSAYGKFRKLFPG
Chain of UniProt Q8N2G8 (Q8N2G8 whole entry, looked up): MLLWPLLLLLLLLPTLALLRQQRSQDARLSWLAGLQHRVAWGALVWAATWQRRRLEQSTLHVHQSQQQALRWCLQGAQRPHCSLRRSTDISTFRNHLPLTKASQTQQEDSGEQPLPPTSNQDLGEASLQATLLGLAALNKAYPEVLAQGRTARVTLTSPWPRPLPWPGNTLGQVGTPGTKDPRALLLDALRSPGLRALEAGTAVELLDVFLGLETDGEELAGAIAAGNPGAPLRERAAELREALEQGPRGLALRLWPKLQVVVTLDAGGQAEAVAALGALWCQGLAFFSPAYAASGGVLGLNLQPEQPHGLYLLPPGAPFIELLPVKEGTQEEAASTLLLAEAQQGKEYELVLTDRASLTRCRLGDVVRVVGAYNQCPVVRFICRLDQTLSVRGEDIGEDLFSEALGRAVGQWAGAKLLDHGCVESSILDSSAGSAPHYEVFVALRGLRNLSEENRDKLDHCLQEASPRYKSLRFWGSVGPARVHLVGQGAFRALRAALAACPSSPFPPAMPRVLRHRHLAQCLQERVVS
Chain of UniProt P55795 (P55795 whole entry, looked up): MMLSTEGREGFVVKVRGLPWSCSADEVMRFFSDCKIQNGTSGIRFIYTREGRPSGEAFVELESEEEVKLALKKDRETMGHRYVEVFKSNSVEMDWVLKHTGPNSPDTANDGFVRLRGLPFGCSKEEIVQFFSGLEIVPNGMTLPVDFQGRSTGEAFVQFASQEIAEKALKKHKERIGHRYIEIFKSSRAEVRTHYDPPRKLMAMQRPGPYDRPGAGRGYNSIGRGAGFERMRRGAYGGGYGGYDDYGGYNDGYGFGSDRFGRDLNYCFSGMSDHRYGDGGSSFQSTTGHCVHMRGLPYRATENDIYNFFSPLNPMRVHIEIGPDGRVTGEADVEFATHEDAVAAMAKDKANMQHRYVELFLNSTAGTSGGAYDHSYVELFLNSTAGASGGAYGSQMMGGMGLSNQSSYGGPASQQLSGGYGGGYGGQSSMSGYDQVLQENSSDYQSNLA
Chain of UniProt Q9H4G4 (Q9H4G4 whole entry, looked up): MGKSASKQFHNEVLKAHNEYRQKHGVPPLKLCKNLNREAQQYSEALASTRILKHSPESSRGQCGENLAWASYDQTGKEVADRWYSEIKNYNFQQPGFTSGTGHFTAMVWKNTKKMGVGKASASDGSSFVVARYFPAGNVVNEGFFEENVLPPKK
Chain of UniProt P23434 (P23434 whole entry, looked up): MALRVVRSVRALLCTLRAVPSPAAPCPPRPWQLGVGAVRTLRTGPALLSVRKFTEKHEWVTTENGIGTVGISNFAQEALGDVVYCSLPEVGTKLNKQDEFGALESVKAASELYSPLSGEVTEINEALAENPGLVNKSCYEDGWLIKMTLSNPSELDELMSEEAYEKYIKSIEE

Regarding GHDC (UniProt Q8N2G8), the log2 fold change in assay [1] is -0.021; in assay [2], 0.013; in assay [3], 0.005; in [4], -0.018; with entinostat it was 0.004; with vorinostat, -0.023. Moreover, the log2 fold change in the assay with citarinostat was 0.045; with silmitasertib, 0.001; in assay [5] it was -0.045; in [6], -0.03.
As for FDFT1 (UniProt P37268), the log2 fold change in assay [1] is 0.044; in assay [2], 0.064; in [3], -0.042; in [4], 0.035; with entinostat, -0.008; with vorinostat, -0.018. Also, the log2 fold change with citarinostat was 0.086; with silmitasertib, -0.031; in assay [5] it was 0.004; in [6], 0.093.
In the case of FANCD2 isoform 1 (UniProt Q9BXW9), the log2 fold change was 0.087 in assay [1]; -0.189 in assay [2]; -0.304 in assay [3]; -0.034 in [4]; 0.022 in the assay with entinostat; 0.187 in the assay with vorinostat. Also, the log2 fold change in the assay with citarinostat is 0.11; with silmitasertib, -0.109; in assay [5], -0.034; in assay [6] it was -0.039.
Regarding HNRNPH2 (UniProt P55795), the log2 fold change in assay [1] is -0.073; in [2], -0.03; in [3], -0.124; in assay [4], -0.077; with entinostat it was 0.016; in the assay with vorinostat, 0.114. The log2 fold change was 0.06 with citarinostat, 0.031 with silmitasertib, -0.007 in assay [5] and -0.086 in assay [6].
For HNRNPF (UniProt P52597), the log2 fold change was -0.015 in [1]; 0.014 in assay [2]; -0.11 in assay [3]; -0.027 in assay [4]; 0.137 with entinostat; 0.154 with vorinostat. The log2 fold change with citarinostat was 0.07; with silmitasertib it was 0.074; in assay [5] it was -0.104; in assay [6], -0.048.
As to GTF2E2 (UniProt P29084), the log2 fold change is -0.097 in assay [1]; -0.052 in [2]; -0.048 in assay [3]; -0.048 in assay [4]; 0.025 in the assay with entinostat; 0.093 in the assay with vorinostat. The log2 fold change was 0.093 with citarinostat, 0.085 with silmitasertib, 0.054 in assay [5] and -0.067 in assay [6].
With HNRNPK isoform 2 (UniProt P61978), the log2 fold change in assay [1] is -0.045; in assay [2] it was -0.086; in assay [3] it was -0.073; in assay [4] it was -0.093; with entinostat it was 0.056; with vorinostat it was 0.065. The log2 fold change is 0.05 with citarinostat, -0.017 with silmitasertib, -0.137 in [5] and -0.038 in assay [6].
For the target FYB1 isoform 3 (UniProt O15117), the log2 fold change is -0.045 in [1]; 0.007 in [2]; 0.017 in assay [3]; 0.02 in assay [4]; 0.025 with entinostat; -0.02 with vorinostat. Besides, the log2 fold change was 0.093 with citarinostat, -0.097 with silmitasertib, -0.037 in [5] and -0.002 in assay [6].
As for GTPBP6 (UniProt O43824), the log2 fold change was -0.052 in assay [1]; -0.066 in assay [2]; 0.017 in [3]; -0.003 in assay [4]; -0.019 with entinostat; -0.1 with vorinostat. Besides, the log2 fold change was 0.093 in the assay with citarinostat, -0.115 with silmitasertib, 0.086 in assay [5] and -0.011 in assay [6].
HEATR5B (UniProt Q9P2D3): the log2 fold change in [1] is 0.01; in [2], 0.012; in assay [3], -0.152; in assay [4], -0.028; with entinostat, -0.03; in the assay with vorinostat it was -0.008. For the same target, the log2 fold change is 0 with citarinostat, -0.053 in the assay with silmitasertib, 0.083 in assay [5] and 0.056 in assay [6].
For GPX4 (UniProt P36969), the log2 fold change is -0.006 in assay [1]; 0.079 in assay [2]; -0.052 in assay [3]; 0.032 in [4]; -0.107 with entinostat; -0.082 with vorinostat. Besides, the log2 fold change with citarinostat is -0.391 (active); in the assay with silmitasertib it was 0.004; in assay [5], -0.006; in assay [6], -0.049.
For the target IFI30 (UniProt P13284), the log2 fold change in [1] was 0.035; in assay [2] it was 0.127; in assay [3], -0.048; in [4] it was 0.083; with entinostat it was -0.052; with vorinostat it was 0.03. Moreover, the log2 fold change with citarinostat is 0.059; in the assay with silmitasertib, -0.052; in [5], 0.128; in assay [6], -0.028.
Take GLIPR2 (UniProt Q9H4G4): the log2 fold change in assay [1] is -0.038; in [2] it was -0.058; in [3] it was -0.101; in [4], -0.071; with entinostat it was 0.058; with vorinostat it was 0.032. For the same target, the log2 fold change in the assay with citarinostat is -0.029; in the assay with silmitasertib it was 0.112; in assay [5], -0.017; in assay [6] it was -0.037.
Consider GCSH (UniProt P23434), for which the log2 fold change is 0.027 in assay [1]; 0.037 in assay [2]; 0.073 in [3]; 0.027 in assay [4]; -0.049 with entinostat; 0.057 with vorinostat. In addition, the log2 fold change with citarinostat was 0.022; in the assay with silmitasertib, 0.193; in assay [5], -0.144; in assay [6] it was -0.04.
With GATD1 (UniProt Q8NB37), the log2 fold change in assay [1] is 0.012; in assay [2], 0.028; in assay [3], -0.037; in assay [4] it was -0.013; with entinostat, -0.084; in the assay with vorinostat, -0.018. Besides, the log2 fold change with citarinostat was -0.031; with silmitasertib, -0.025; in assay [5], -0.673 (active); in [6], -0.031.
